Source: PubChem BioAssay (EPA / NIEHS)
Active and inactive are the calls of the source. How the source made its calls: active means hit-call score of the fitted dose curve at least 0.9, where 1 is the maximum; inactive means score below 0.9.

How the values were obtained:
[1] = ATG_ERE_CIS: Attagene CIS-FACTORIAL HepG2 Assay for Estrogen Response Element (ERE) (AID 2282940); conditions: HepG2 ERE cis-reporter, Attagene RNA transcript; actives raise or lower the signal
Summary of the method: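 Transient MRTU transfection of human HepG2; cis-element promoters; 24 h dosing; total RNA → RT (oligo dT) → PCR → 6-FAM primer extension → HpaI digest → CE fluorescence. Bidirectional fit, DMSO baseline.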

[2] = ATG_Ets_CIS: Attagene CIS-FACTORIAL HepG2 Assay for human Erythroblast Transformation Specific (ETS) (AID 2282941); conditions: HepG2 ETS cis-reporter transcription, actives raise or lower the signal
Summary of the method: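 Human HepG2 hepatoma cells were transiently transfected with promoter-driven reporter constructs and treated for 24 hours. Reporter transcripts were quantified by RT-PCR with fluorescent primer extension; bidirectional curve fitting used DMSO as reference.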

[3] = target: Hepatocyte nuclear factor 3-beta (Homo sapiens) (UniProt Q9Y261); test: ATG_FoxA2_CIS: Attagene CIS-FACTORIAL HepG2 Assay for human Forkhead box A2 (FOXA2) (AID 2282942); conditions: HepG2 cis-reporter transcription factor activity, 24 h; actives raise or lower the signal
Summary of the method: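 Transient MRTU transfection of HepG2 liver cells; 24 h treatment; total RNA → oligo(dT) RT → PCR → FAM primer extension → HpaI cut → CE. Bidirectional fit vs DMSO.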

[4] = ATG_FoxO_CIS: Attagene CIS-FACTORIAL HepG2 Assay for human Forkhead box O (FoxO) (AID 2282943); conditions: HepG2 Attagene cis-reporter, FoxO element, mRNA; actives raise or lower the signal
Summary of the method: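 Human hepatoma HepG2 cells carry transiently introduced reporter transcription units controlled by cis promoter elements. Chemical treatment lasted 24 h, and mRNA signal was compared with DMSO.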

[5] = ATG_GATA_CIS: Attagene CIS-FACTORIAL HepG2 Assay for human GATA Binding Protein (AID 2282944); conditions: HepG2 GATA cis-element reporter, Attagene multiplex mRNA; actives raise or lower the signal
Summary of the method: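 Transient MRTU transfection, HepG2, 24 h compound exposure. Total RNA → oligo(dT) RT → PCR → 6-FAM primer extension → HpaI cut → CE. Bidirectional fit vs DMSO.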

[6] = ATG_GLI_CIS: Attagene CIS-FACTORIAL HepG2 Assay for human Zinc Finger Protein GLI1 (AID 2282945); conditions: HepG2, Attagene cis-factorial reporter mRNA, GLI element; actives raise or lower the signal
Summary of the method: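 Bidirectional curve fits relative to DMSO, using reporter mRNA levels from RT-PCR plus capillary electrophoresis. Cells were HepG2 transiently carrying cis-regulated reporter constructs, harvested 24 h after dosing.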

[7] = target: Bile acid receptor (Homo sapiens) (UniProt Q96RI1); test: ATG_IR1_CIS: Attagene CIS-FACTORIAL HepG2 Assay for human Nuclear Receptor Subfamily 1 Group H Member 4 (NR1H4), IR1 submotif (AID 2282946); conditions: IR1 reporter transcription, actives raise or lower the signal
Summary of the method: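 Cells (human HepG2) carry transiently transfected cis-promoter reporter transcription units. Compounds are incubated 24 h, total RNA is reverse-transcribed and amplified, and labelled fragments are resolved by capillary electrophoresis. Curves use DMSO as baseline.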

[8] = ATG_GRE_CIS: Attagene CIS-FACTORIAL HepG2 Assay for human Glucocorticoid Response Elements (GRE) (AID 2282947); conditions: HepG2 GRE cis-reporter, Attagene multiplex mRNA; actives raise or lower the signal
Summary of the method: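 Transient MRTU transfection of human HepG2 liver cells; cis-regulated reporters report endogenous factors. 24 h dosing → RNA isolation → RT-PCR → 6-FAM primer extension → HpaI cut → CE fragment analysis. Bidirectional fit, DMSO negative control.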

[9] = ATG_ISRE_CIS: Attagene CIS-FACTORIAL HepG2 Assay for human Interferon Regulatory Factor 1 (IRF1) binding to an Interferon-Stimulated Response Element (ISRE) (AID 2282948); conditions: HepG2 ISRE cis-reporter (Attagene), mRNA transcription readout; actives raise or lower the signal
Summary of the method: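 Cell-based cis-reporter assay; HepG2; 24 h exposure; reporter mRNA by RT-PCR plus capillary electrophoresis fluorescence; activity in either direction scored relative to DMSO.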

[10] = ATG_M_32_CIS: Attagene CIS-FACTORIAL HepG2 Assay for M32 Transcription Factor (Internal Marker) (AID 2282949); conditions: HepG2 Attagene cis-factorial M32 reporter, mRNA; actives raise or lower the signal;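 further: background control marker of the multiplexed CIS panel rather than a real target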
Summary of the method: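 Fluorescent capillary electrophoresis peaks of HpaI-digested, FAM-labelled RT-PCR reporter products give the signal. Source: transiently transfected human liver HepG2 cells, 24 h after chemical dosing; bidirectional fitting against DMSO.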

[11] = ATG_M_06_CIS: Attagene CIS-FACTORIAL HepG2 Assay for M06 Transcription Factor (Internal Marker) (AID 2282950); conditions: HepG2 Attagene CIS-FACTORIAL M06 internal marker reporter; actives raise or lower the signal
Summary of the method: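 Read-out is fluorescence of labelled reporter cDNA fragments resolved by capillary electrophoresis after RT-PCR. Cells: HepG2 carrying transfected cis-promoter reporter units, treated 24 h. Gain or loss of signal fitted relative to DMSO.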

[12] = target: Hypoxia-inducible factor 1-alpha (Homo sapiens) (UniProt Q16665); test: ATG_HIF1a_CIS: Attagene CIS-FACTORIAL HepG2 Assay for human Hypoxia Inducible Factor 1 (HIF1A) (AID 2282951); conditions: HepG2 Attagene cis-factorial HIF1a reporter transcription; actives raise or lower the signal
Summary of the method: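 Transient MRTU transfection of human HepG2 liver cells, 24 h compound treatment, then total RNA isolation, oligo(dT) reverse transcription, PCR amplification, fluorescent labelling and capillary electrophoresis of reporter fragments. Gain or loss relative to DMSO.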

[13] = target: Hepatocyte nuclear factor 6 (Homo sapiens) (UniProt Q9UBC0); test: ATG_HNF6_CIS: Attagene CIS-FACTORIAL HepG2 Assay for human Hepatocyte Nuclear Factor 6 (HNF6) (AID 2282952); conditions: HepG2 Attagene cis-factorial HNF6 reporter transcription; actives raise or lower the signal
Summary of the method: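 Multiplexed mRNA reporter assay in transfected HepG2; 24 h dosing; RT-PCR plus capillary electrophoresis fluorescence; DMSO-referenced bidirectional curve fitting.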

[14] = target: Heat shock factor protein 1 (Homo sapiens) (UniProt Q00613); test: ATG_HSE_CIS: Attagene CIS-FACTORIAL HepG2 Assay for human Heat Shock Transcription Factor 1 (HSE) (AID 2282953); conditions: HepG2 HSE cis-reporter, Attagene RNA transcription; actives raise or lower the signal
Summary of the method: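 HepG2, transient MRTU transfection, cis-promoter reporters (endogenous TF activity). 24 h compound. RNA → oligo(dT) RT → PCR → 6-FAM primer extension → HpaI cut → CE. Bidirectional fit vs DMSO.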

[15] = ATG_MRE_CIS: Attagene CIS-FACTORIAL HepG2 Assay for human Metal Responsive Element (MRE) (AID 2282954); conditions: HepG2 MRE cis-reporter transcription, Attagene multiplex; actives raise or lower the signal
Summary of the method: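 Transient MRTU transfection of HepG2 (FuGene 6); 24 h dosing; total RNA → oligo(dT) RT, PCR, 6-FAM primer extension, HpaI cut, CE. Bidirectional fit vs DMSO.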

[16] = ATG_PBREM_CIS: Attagene CIS-FACTORIAL HepG2 Assay for human Phenobarbital-responsive Enhancer Module (PBREM) (AID 2282955); conditions: HepG2 PBREM cis-reporter, Attagene multiplexed transcription; actives raise or lower the signal
Summary of the method: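 Endogenous transcription factors in human liver HepG2 cells drive a PBREM cis-element reporter, whose transcript level after 24 h treatment is quantified by RT-PCR with capillary electrophoresis; activity fitted in both directions against DMSO.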

[17] = target: Paired box protein Pax-6 (Homo sapiens) (UniProt P26367); test: ATG_Pax6_CIS: Attagene CIS-FACTORIAL HepG2 Assay for human Paired Box 6 (PAX6) (AID 2282956); conditions: HepG2 CIS-FACTORIAL PAX6 reporter transcription, RNA readout; actives raise or lower the signal
Summary of the method: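 Multiplexed cis-reporter HepG2 system; 24 h treatment; reporter mRNA read by RT-PCR/CE fluorescence; bidirectional fit vs DMSO.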

[18] = ATG_PXRE_CIS: Attagene CIS-FACTORIAL HepG2 Assay for human Pregnane X Receptor Element (PXRE) (AID 2282957); conditions: HepG2 Attagene CIS-FACTORIAL PXRE reporter, mRNA; actives raise or lower the signal
Summary of the method: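 Cells: HepG2, transiently transfected reporter units under cis promoter control. Exposure: 24 h. Detection: reporter mRNA via RT-PCR/CE fluorescence; bidirectional fitting, DMSO-referenced.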

[19] = ATG_PPRE_CIS: Attagene CIS-FACTORIAL HepG2 Assay for human Peroxisome Proliferator-activated Response Element (PPRE) (AID 2282958); conditions: HepG2 PPRE cis-element reporter, Attagene transcription factor profiling; actives raise or lower the signal
Summary of the method: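 HepG2, transient MRTU transfection (cis promoter elements, endogenous TFs). 24 h dosing. RNA → oligo(dT) RT → PCR → 6-FAM primer extension → HpaI digest → CE. Bidirectional fit vs DMSO.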

[20] = ATG_RORE_CIS: Attagene CIS-FACTORIAL HepG2 Assay for human RAR-related Orphan Receptor Element (RORE) (AID 2282959); conditions: HepG2 Attagene cis-factorial RORE reporter, mRNA; actives raise or lower the signal
Summary of the method: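 Transient MRTU transfection of human HepG2 liver cells (FuGene 6); 24 h compound exposure; TriZol RNA, oligo(dT) RT, PCR, FAM labeling, HpaI cut, CE fragment analysis. DMSO = negative control/baseline.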

Sequence of Bile acid receptor (Homo sapiens) (Q96RI1 whole entry, looked up, the tested form may be a part): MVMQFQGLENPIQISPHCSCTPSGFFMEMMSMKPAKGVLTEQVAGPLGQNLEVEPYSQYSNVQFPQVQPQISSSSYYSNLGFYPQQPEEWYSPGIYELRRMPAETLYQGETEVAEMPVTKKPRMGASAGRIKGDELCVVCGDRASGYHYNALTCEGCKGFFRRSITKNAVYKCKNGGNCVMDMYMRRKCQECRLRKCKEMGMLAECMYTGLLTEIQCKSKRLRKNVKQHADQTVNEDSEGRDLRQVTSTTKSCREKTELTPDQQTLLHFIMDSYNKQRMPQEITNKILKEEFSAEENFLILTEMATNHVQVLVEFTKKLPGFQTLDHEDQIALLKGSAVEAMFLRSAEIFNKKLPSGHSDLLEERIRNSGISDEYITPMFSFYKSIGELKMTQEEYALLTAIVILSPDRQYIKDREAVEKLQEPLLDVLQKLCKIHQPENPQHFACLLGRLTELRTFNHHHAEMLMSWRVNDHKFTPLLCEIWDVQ
Sequence of Hypoxia-inducible factor 1-alpha (Homo sapiens) (Q16665 whole entry, looked up, the tested form may be a part): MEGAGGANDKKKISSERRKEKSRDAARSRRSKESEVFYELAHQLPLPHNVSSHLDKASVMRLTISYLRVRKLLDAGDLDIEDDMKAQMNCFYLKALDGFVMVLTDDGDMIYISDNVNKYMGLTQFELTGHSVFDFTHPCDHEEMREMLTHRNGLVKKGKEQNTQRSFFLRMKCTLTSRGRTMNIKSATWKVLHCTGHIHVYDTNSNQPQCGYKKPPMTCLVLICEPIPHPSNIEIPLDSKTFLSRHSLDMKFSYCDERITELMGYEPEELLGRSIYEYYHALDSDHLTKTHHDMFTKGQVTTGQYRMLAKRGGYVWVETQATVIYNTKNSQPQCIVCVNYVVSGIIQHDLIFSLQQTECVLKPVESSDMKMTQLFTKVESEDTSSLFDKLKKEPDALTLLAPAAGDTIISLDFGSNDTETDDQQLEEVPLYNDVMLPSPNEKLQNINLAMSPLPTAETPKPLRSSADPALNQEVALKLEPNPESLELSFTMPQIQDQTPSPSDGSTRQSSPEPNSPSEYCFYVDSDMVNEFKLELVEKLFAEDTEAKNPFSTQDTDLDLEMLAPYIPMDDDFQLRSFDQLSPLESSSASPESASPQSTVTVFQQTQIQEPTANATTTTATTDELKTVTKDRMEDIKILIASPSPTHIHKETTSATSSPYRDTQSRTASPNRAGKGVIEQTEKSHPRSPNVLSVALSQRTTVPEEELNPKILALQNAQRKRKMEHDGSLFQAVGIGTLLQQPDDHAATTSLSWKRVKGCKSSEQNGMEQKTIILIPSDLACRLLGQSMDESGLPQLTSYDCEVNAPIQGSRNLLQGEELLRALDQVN
Sequence of Heat shock factor protein 1 (Homo sapiens) (Q00613 whole entry, looked up): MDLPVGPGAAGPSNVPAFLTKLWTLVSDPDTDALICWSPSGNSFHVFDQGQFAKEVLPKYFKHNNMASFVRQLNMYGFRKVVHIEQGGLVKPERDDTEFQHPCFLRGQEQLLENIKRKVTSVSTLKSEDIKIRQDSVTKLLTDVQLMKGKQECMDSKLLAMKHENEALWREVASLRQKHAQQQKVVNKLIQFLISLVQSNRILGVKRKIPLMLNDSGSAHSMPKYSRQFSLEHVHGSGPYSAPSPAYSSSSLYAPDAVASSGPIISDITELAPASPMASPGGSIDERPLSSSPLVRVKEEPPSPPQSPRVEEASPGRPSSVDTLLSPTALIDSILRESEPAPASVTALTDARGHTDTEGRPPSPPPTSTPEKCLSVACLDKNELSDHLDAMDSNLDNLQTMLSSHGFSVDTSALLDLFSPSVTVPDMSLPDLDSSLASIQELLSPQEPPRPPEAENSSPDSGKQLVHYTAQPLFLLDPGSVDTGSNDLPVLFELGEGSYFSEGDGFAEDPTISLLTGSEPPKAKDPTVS
Sequence of Hepatocyte nuclear factor 6 (Homo sapiens) (Q9UBC0 whole entry, looked up): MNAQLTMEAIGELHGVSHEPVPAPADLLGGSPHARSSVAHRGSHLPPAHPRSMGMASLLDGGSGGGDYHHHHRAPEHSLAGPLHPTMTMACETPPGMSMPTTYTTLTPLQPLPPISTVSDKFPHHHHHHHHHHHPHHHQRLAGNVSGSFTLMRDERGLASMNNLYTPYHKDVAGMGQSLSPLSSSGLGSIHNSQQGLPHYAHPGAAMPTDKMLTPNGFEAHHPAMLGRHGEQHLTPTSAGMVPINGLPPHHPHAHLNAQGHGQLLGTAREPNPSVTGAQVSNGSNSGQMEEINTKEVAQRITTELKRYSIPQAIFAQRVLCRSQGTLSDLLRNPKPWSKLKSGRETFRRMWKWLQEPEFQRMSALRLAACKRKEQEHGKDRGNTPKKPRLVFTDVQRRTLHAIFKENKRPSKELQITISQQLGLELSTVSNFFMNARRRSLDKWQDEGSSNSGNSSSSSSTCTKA
Sequence of Paired box protein Pax-6 (Homo sapiens) (P26367 whole entry, looked up): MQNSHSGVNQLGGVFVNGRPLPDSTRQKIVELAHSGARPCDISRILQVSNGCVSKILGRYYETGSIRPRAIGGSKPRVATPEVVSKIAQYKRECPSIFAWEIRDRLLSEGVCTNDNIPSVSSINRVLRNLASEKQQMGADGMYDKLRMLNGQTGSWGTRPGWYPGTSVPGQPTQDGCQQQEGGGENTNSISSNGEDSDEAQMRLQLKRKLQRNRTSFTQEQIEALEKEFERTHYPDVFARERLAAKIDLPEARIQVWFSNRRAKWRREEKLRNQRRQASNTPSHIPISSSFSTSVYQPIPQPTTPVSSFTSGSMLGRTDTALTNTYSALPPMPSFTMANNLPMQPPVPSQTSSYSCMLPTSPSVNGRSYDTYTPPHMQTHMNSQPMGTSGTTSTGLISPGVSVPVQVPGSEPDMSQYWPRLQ
Sequence of Hepatocyte nuclear factor 3-beta (Homo sapiens) (Q9Y261 whole entry, looked up): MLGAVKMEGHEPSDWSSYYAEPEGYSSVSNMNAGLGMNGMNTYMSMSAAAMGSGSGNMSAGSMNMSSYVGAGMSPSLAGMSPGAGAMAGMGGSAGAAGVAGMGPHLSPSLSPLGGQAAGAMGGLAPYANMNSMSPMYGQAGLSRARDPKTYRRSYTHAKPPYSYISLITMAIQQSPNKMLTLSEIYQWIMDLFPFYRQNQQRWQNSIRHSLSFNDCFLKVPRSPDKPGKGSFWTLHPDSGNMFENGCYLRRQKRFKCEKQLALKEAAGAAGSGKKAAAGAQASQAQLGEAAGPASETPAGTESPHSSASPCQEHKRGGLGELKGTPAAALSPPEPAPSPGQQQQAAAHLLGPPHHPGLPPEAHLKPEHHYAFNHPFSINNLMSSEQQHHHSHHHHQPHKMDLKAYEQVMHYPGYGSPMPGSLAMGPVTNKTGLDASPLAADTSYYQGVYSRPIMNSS

CN(N=O)c1ccc([N+](=O)[O-])cc1
outcome [1]: inactive | outcome [2]: inactive | outcome [3]: inactive | outcome [4]: inactive | outcome [5]: inactive | outcome [6]: inactive | outcome [7]: inactive | outcome [8]: inactive | outcome [9]: inactive | outcome [10]: inactive | outcome [11]: inactive | outcome [12]: inactive | outcome [13]: inactive | outcome [14]: inactive | outcome [15]: inactive | outcome [16]: inactive | outcome [17]: inactive | AC50 [18]: 18.6 µM (active) | outcome [19]: inactive | outcome [20]: inactive

Cc1cc(SCc2sc(-c3ccc(C(F)(F)F)c(F)c3)nc2C)ccc1OCC(=O)O
outcome [1]: inactive | outcome [2]: inactive | outcome [3]: inactive | outcome [4]: inactive | outcome [5]: inactive | outcome [6]: inactive | outcome [7]: inactive | outcome [8]: inactive | AC50 [9]: 42.8 µM (active) | outcome [10]: inactive | outcome [11]: inactive | AC50 [12]: 17.2 µM (active) | outcome [13]: inactive | AC50 [14]: 50.9 µM (active) | AC50 [15]: 24.5 µM (active) | outcome [16]: inactive | AC50 [17]: 33.4 µM (active) | AC50 [18]: 1.32 µM (active) | AC50 [20]: 8.36 µM (active)

OC(Cc1ccccc1Cl)(Cn1[nH]cnc1=S)C1(Cl)CC1 (stereo not given)
AC50 [1]: 7.38 µM (active) | outcome [2]: inactive | outcome [3]: inactive | outcome [4]: inactive | outcome [5]: inactive | outcome [6]: inactive | outcome [7]: inactive | outcome [8]: inactive | AC50 [9]: 100 µM (active) | outcome [10]: inactive | outcome [11]: inactive | outcome [12]: inactive | outcome [13]: inactive | AC50 [14]: 140 µM (active) | AC50 [15]: 77.6 µM (active) | AC50 [16]: 21.7 µM (active) | outcome [17]: inactive | AC50 [18]: 4.27 µM (active) | outcome [20]: inactive

CCCCCCCCCCCCN(C)C
outcome [1]: inactive | outcome [2]: inactive | outcome [3]: inactive | AC50 [4]: 58.7 µM (active) | outcome [5]: inactive | outcome [6]: inactive | AC50 [7]: 47.8 µM (active) | outcome [8]: inactive | outcome [9]: inactive | outcome [10]: inactive | outcome [11]: inactive | outcome [12]: inactive | outcome [13]: inactive | AC50 [14]: 56.1 µM (active) | outcome [15]: inactive | outcome [16]: inactive | outcome [17]: inactive | outcome [19]: inactive | outcome [20]: inactive

CC(=Cc1ccccc1)[N+](=O)[O-]
outcome [1]: inactive | outcome [2]: inactive | outcome [3]: inactive | AC50 [4]: 11.1 µM (active) | AC50 [5]: 16.8 µM (active) | AC50 [6]: 20.1 µM (active) | AC50 [7]: 5.55 µM (active) | outcome [8]: inactive | AC50 [9]: 7.14 µM (active) | outcome [10]: inactive | outcome [11]: inactive | outcome [12]: inactive | outcome [13]: inactive | AC50 [14]: 4.41 µM (active) | outcome [15]: inactive | AC50 [16]: 13.7 µM (active) | AC50 [17]: 11.1 µM (active) | AC50 [18]: 4.02 µM (active) | outcome [20]: inactive

COC(F)(C(F)(F)C(F)(F)F)C(F)(C(F)(F)F)C(F)(F)F (stereo not given)
outcome [1]: inactive | outcome [2]: inactive | outcome [3]: inactive | outcome [4]: inactive | outcome [5]: inactive | outcome [6]: inactive | outcome [7]: inactive | outcome [8]: inactive | outcome [9]: inactive | outcome [10]: inactive | outcome [11]: inactive | outcome [12]: inactive | outcome [13]: inactive | outcome [14]: inactive | outcome [15]: inactive | outcome [16]: inactive | outcome [17]: inactive | outcome [19]: inactive | outcome [20]: inactive
